Inconclusive results are not listed. Active and inactive are the calls of the source. The call rests on the fitted dose curve; in most records, active means well fitted curve in the direction sought with a large enough effect; inconclusive means small, poorly fitted or top-dose-only effect, or another doubt; inactive means no such curve, though single readings can be large; an effect the other way counts as inactive or inconclusive.
Test system: Tov112D
Experiment: Primary qHTS to identify gynecologic anti-cancer compounds using libraries of approved drugs and bioactive compounds (AID 1345084); further: nearly all actives have a fitted effect of over 55% in size
Conditions: Gynecologic cancer cell panel viability, ATPlite luminescence, 48 h; series mostly up to 57.5 µM
Summary of the method: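 In this quantitative HTS, cell killing is estimated from loss of ATP-dependent luciferase light. Cells see five compound concentrations over a 48 h exposure.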
Potency means the concentration at half of the fitted maximal effect.

SMILES | Potency
CN(C)CC(C)(C)CNc1nn2c(-c3ccccc3)nnc2cc1C1CCC1 | inactive
Cc1cc(C(=O)N2CCN(c3cccc(Cl)c3)CC2)n(-c2ccccc2)n1 | 3980 nM (active)
CCOC(=O)C1=C(C)NC2=C(C(=O)CC(C)(C)C2)C1c1ccc(-c2ccccc2)cc1 (centres undefined) | 31600 nM (active)
CC(C)CC(=O)Nc1n[nH]c2c1CN(C(=O)C1CCN(C)CC1)C2(C)C | 7940 nM (active)
COc1ccc(C(=O)CC2(O)C(=O)Nc3c(Cl)ccc(Cl)c32)cc1 (centres undefined) | 3980 nM (active)
CN1CCN(Cc2ccc(NC(=O)Nc3ccc(Oc4cc(NC(=O)C5CC5)ncn4)cc3)cc2C(F)(F)F)CC1 | 708 nM (active)
Cn1c2ccccc2c2c3c(c4c5ccccc5n(CCC#N)c4c21)CNC3=O | inactive
COC(=O)C1=C(C)NC(C)=C(C(=O)OCCN2CCN(C(c3ccccc3)c3ccccc3)CC2)C1c1cccc([N+](=O)[O-])c1 (centres undefined) | inactive
COc1cc(-c2nn(C3CCC(N4CCN(C(C)=O)CC4)CC3)c3ncnc(N)c23)ccc1NC(=O)c1cc2ccccc2n1C (centres undefined) | inactive
CC(C)(O)CCc1ccc(OCc2cc(-c3cccc(OC(F)F)c3)c3ncccc3c2)cc1 | inactive
Cc1c(C)n(Cc2ccc(-c3ccccc3C(=O)O)cc2)c2ccc(C(=O)N[C@@H](C)c3ccc([N+](=O)[O-])cc3)cc12 | inactive
CS(=O)(=O)c1ccc(-c2cnc(N)c(C(=O)Nc3ccccc3)n2)cc1 | inactive
Cc1ccc2nc(NC(=O)CSc3nc4c(c(=O)n3-c3ccccc3)SCC4)sc2c1 | inactive
COC(=O)Nc1nc2ccc(C(=O)c3ccc(F)cc3)cc2[nH]1 | 3550 nM (active)
CNC(=O)c1c(F)cccc1Nc1nc(Nc2cc3c(cc2OC)CCN3C(=O)CN(C)C)nc2[nH]ccc12 | inactive
NCC(=O)Nc1ccc(-n2nc(C(F)(F)F)cc2-c2ccc3c(ccc4ccccc43)c2)cc1 | inactive

Test system: not listed separately
Experiment: qHTS assay to identify inhibitors of the type 1 interferon - major histocompatibility complex class I in skeletal muscle: Counter screen cell viability and HiBit confirmation (AID 1347412); further: nearly all actives have a fitted effect of over 60% in size
Conditions: iHSKM muscle cells + IFN-b, HiBiT or CellTiter-Glo, 24 h; HiBiT
Summary of the method: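 Luminescence read-out: Nano-Glo HiBiT lytic signal from C-terminally HiBiT-tagged HLA-B in CRISPR-edited human myoblasts, plus CellTiter Glo ATP as viability counter screen. IFN-beta 4.0 ng/ml; 24 hrs treatment at 37 C, 5% CO2.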

SMILES | Potency
Cc1nc(Nc2n[nH]c3c2CN(C(=O)N[C@H](CN(C)C)c2ccccc2)C3(C)C)c2sccc2n1 | 62.5 nM (active)
Cc1[nH]nc2ccc(-c3cncc(OC[C@@H](N)Cc4ccccc4)c3)cc12 | 991 nM (active)
Nc1ncnc2c1c(-c1cnc3[nH]ccc3c1)nn2C1CCCC1 | 2220 nM (active)
C[C@@H](Oc1cc(-c2cnn(C3CCNCC3)c2)cnc1N)c1c(Cl)ccc(F)c1Cl | 17600 nM (active)
Cc1ccc(C(N)=O)cc1Nc1nccc(-c2cn(C(C)C)c3cnccc23)n1 | 2490 nM (active)
O=C(c1ccc(Nc2nccc(-c3cc4ccccc4s3)n2)cc1)N1CCC(N2CCCC2)CC1 | 17600 nM (active)
CN1CCC(CNc2ccc3ncc(-c4cccc(OC(F)(F)F)c4)n3n2)CC1 | 22200 nM (active)
Cc1cc(CN2CCN(c3c(Br)cnc4nc(-c5ccc(N6CCN(C)CC6)cc5)[nH]c34)CC2)no1 | 8830 nM (active)
CCOC(=O)C1=C(C)NC2=C(C(=O)CC(C)(C)C2)C1c1ccc(-c2ccccc2)cc1 (centres undefined) | 2490 nM (active)
CC(C)CC(=O)Nc1n[nH]c2c1CN(C(=O)C1CCN(C)CC1)C2(C)C | 701 nM (active)
CN1CCN(Cc2ccc(NC(=O)Nc3ccc(Oc4cc(NC(=O)C5CC5)ncn4)cc3)cc2C(F)(F)F)CC1 | 442 nM (active)
CC(C)c1cc(-c2n[nH]c(=O)n2-c2ccc3c(ccn3C)c2)c(O)cc1O | 17.6 nM (active)
CC1(C)CC(=O)c2c(C(F)(F)F)nn(-c3ccc(C(N)=O)c(NC4CCC(OC(=O)CN)CC4)c3)c2C1 (centres undefined) | 55.7 nM (active)

From PubChem BioAssay (NCATS)
